Screening data: PubChem BioAssay, several laboratories
Only some compounds are listed: those with a hit (about 5.2% of all), similar ones and a draw of the others.
SMARCA2 activ – SMARCA2 (BRM) function activators, primary screen, cell-based, luminescence, high throughput; MG213 cells, MMTV-luciferase reporter, dexamethasone, overnight; activation, % at 9.1 µM; hit rate 1% among 370,000; AID 652017, 2013; in the data active means activation above about 7.8%
NR3A LBD binder – binders of NR3A ligand-binding domain, primary screen, biophysical, differential scanning fluorimetry, uHTS. AID 1259313, 2017. NR3A LBD differential scanning fluorimetry, Tm shift; 0% = protein alone, 100% = glycine-bound protein. Glutamate receptor ionotropic, NMDA 3A (GRIN3A) ligand-binding domain. hit rate 2.5% among 340,000. Tm shift relative to glycine control, % at 25 µM;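 active means melting temperature shift of at least 10% of the positive control shift, at one fixed dose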
Vif imaging – HIV Vif self-association inhibitors, primary screen, imaging, HEK293T, single point; inhibition, % at 7.49 µM; HEK293T cells, Vif self-association by quenched fluorescence, 24 h; hit rate 0.35% among 340,000; AID 602346, 2012; in the data active means inhibition above about 50%, passing the limit was not always enough
NadD inh – inhibitors of S. aureus NadD, primary screen, biochemical, colorimetric, uHTS; hit rate 0.78% among 360,000; AID 602399, 2012; purified NadD enzyme, colorimetric absorbance read-out; inhibition, % at 20 µM; Nicotinate-nucleotide adenylyltransferase NadD (Staphylococcus aureus N315); in the data active means inhibition above about 26%
esBAF inh – Bmi1 luciferase reporter increase in mESCs, primary screen, esBAF inhibitor project, mouse ES cells, Bmi1 luciferase knock-in, single point | 24 h; 100% = twice the neutral-well signal | reporter increase, % at 12.5 µM | hit rate 2% among 350,000; in the data active means activation above about 40%;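 further: a rise in the Bmi1 reporter signal indicates esBAF inhibition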
SKN-1 block – suppressors of acrylamide-induced Pgst-4::GFP reporter in worms, primary screen, SKN-1 inhibitor project, whole organism, uHTS, GFP/RFP fluorescence ratio, strain VP596. C. elegans VP596 Pgst-4::GFP/RFP ratio, 24 h. inhibition, % at 21.8 µM. hit rate 0.49% among 360,000;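 active means interference check ratio from 0.5 to 1.5 plus GFP to RFP signal ratio inhibition reaching or exceeding a fixed threshold, cut at about 30% in these data, passing the limit was not always enough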
Of the large screens only hits and unclear results are named; the others gave an inactive call.

c1cc2c3c(cccc3c1)NC1(CCC3(CC1)Nc1cccc4cccc(c14)N3)N2	NR3A LBD binder 18, NadD inh 51
NC(N)=NN=C1c2ccccc2-c2ccccc21	NR3A LBD binder 23.2
C[C@H]1CN([C@@H](C)CO)C(=O)c2cccc(NC(=O)C3CC3)c2O[C@@H]1CN(C)C(=O)Nc1ccc(F)cc1	none (no result: SMARCA2 activ, NR3A LBD binder, Vif imaging, NadD inh, SKN-1 block)
COCCn1c(SCC(=O)N2CCCC2)nc2c(c1=O)SCC2	none (no result: NR3A LBD binder)
CCCOC(=O)c1ccc(Oc2c(-c3ccc(O)cc3O)n[nH]c2C)cc1	none (no result: NR3A LBD binder)
CC1=Nc2ccccc2/C1=C/c1c(N)n2c(S(=O)(=O)C(C)C)nsc2nc1=O	none
Cc1nc(NC(=O)c2oc3ccccc3c2C)sc1C(=O)N(C)C	esBAF inh 62
CCC(=O)Nc1ccc2c(c1)OC[C@H](C)N(C(=O)CC)C[C@@H](C)[C@H](OC)CN(C)C2=O	none (no result: SMARCA2 activ, NR3A LBD binder, Vif imaging, NadD inh, SKN-1 block)
C[C@@H]1CN([C@H](C)CO)C(=O)c2cc(NC(=O)NC3CCCCC3)ccc2O[C@@H](C)CCCCO[C@@H]1CN(C)C(=O)Nc1ccccc1	none (no result: SMARCA2 activ, NR3A LBD binder, Vif imaging, NadD inh, SKN-1 block)
COc1cccc(CNC(=O)C[C@H]2C=C[C@H](NC(=O)C3CCOCC3)[C@@H](CO)O2)c1	none (no result: SMARCA2 activ, NR3A LBD binder, Vif imaging, NadD inh, SKN-1 block)
CN(C)c1nc(N/N=C\c2ccc(Cl)c([N+](=O)[O-])c2)nc(Nc2ccc(F)cc2)n1	NR3A LBD binder 30 (no result: Vif imaging)
O=C(Nc1ccc(Cl)cc1)NN1CC(=O)N(c2cccc(C(F)(F)F)c2)CC1=O	NR3A LBD binder 30 (no result: esBAF inh)
Cc1ccc2nc(-c3ccc(NC(=O)C(C)N4C(=O)c5ccccc5C4=O)cc3)sc2c1 (stereo not given)	NR3A LBD binder 16 (no result: esBAF inh)
CC(C)(C)C1CCC2(CC1)C(C#N)=C(SCC(=O)Nc1ccccc1)NC(=O)C2C#N (stereo not given)	NR3A LBD binder 21
C[C@@H]1CN([C@H](C)CO)S(=O)(=O)c2ccc(-c3cccnc3)cc2O[C@H]1CN(C)CC1CC1	none (no result: SMARCA2 activ, NR3A LBD binder, Vif imaging, NadD inh, SKN-1 block)
CC(=O)Nc1ccc(NC(=O)c2ccc(-c3ccc([N+](=O)[O-])cc3)o2)cc1	NR3A LBD binder 12
CC1=NN(c2ccccc2)C(=O)/C1=C/c1ccc[nH]1	NR3A LBD binder 17, esBAF inh 50
COC1=CC(=O)C(C2CC(=O)c3c(O)cc(O)cc3O2)=CC1=O (stereo not given)	none (no result: esBAF inh)
COc1ccc(NC(=S)Nc2ccc3snnc3c2)cc1	NR3A LBD binder 28
O=C(c1cc([N+](=O)[O-])ccc1Cl)N1CCc2ccccc21	none
O=S(=O)(c1ccccc1F)N1C[C@H]2[C@@H](c3ccccc31)[C@@H](CO)N2Cc1ccc2c(c1)OCO2	none (no result: SMARCA2 activ, NR3A LBD binder, Vif imaging, NadD inh, SKN-1 block)
C[C@@H]1CN([C@@H](C)CO)C(=O)Cc2cc(NC(=O)C3CC3)ccc2O[C@H]1CN(C)Cc1ccc2c(c1)OCO2	none (no result: SMARCA2 activ, NR3A LBD binder, Vif imaging, NadD inh, SKN-1 block)
CCOc1ccc(/C=N/NC(=O)c2nnn(-c3nonc3N)c2-c2ccc(OCC)cc2)cc1	none
O=C1CC(NNC(=O)c2ccc(Br)cc2)C(=O)N1 (stereo not given)	SKN-1 block 43
Cc1ccc(OCc2cc(C(=O)N(C)CC3CCOCC3)no2)cc1C	esBAF inh 69
CCN(CC)c1ccc(/C=c2\sc3nc4ccccc4n3c2=O)c(O)c1	SKN-1 block 45 (no result: esBAF inh)
O=C(Nc1ccc2c(c1)[C@@H]1C[C@H](CC(=O)N3CCOCC3)O[C@H](CO)[C@@H]1O2)c1cccnc1	none (no result: SMARCA2 activ, NR3A LBD binder, Vif imaging, NadD inh, SKN-1 block)
c1ccc2sc(NC3=NCN(C4CCCCC4)CN3)nc2c1	none (no result: SMARCA2 activ)
COc1ccc(-n2cccc2/C=C2\C(=N)N3N=C(c4ccco4)SC3=NC2=O)cc1	NadD inh 74 (no result: esBAF inh)
CO[C@H]1CN(C)C(=O)c2cc(NC(=O)c3cccc(F)c3)ccc2OC[C@@H](C)N(CC2CC2)C[C@@H]1C	none (no result: SMARCA2 activ, NR3A LBD binder, Vif imaging, NadD inh, SKN-1 block)
COCC(=O)N(C)C[C@@H]1Oc2cc(C#C[C@@H](C)O)ccc2S(=O)(=O)N([C@@H](C)CO)C[C@@H]1C	none (no result: SMARCA2 activ, NR3A LBD binder, Vif imaging, NadD inh, SKN-1 block)
Clc1ccsc1-c1csc(-c2cccnc2)n1	esBAF inh 70, SKN-1 block 42
COc1cc(C(=O)Nc2ccncc2)cc(OC)c1OC	none
CCNC(=S)Nc1cc2oc3ccccc3c2cc1OC	esBAF inh 45
Cc1cc(N(C)C)ccc1N=Nc1ccc2ncccc2c1	SKN-1 block 69
Cc1ccc(OCC(=O)NC2=NCCS2)cc1	none (no result: esBAF inh)
COc1ccc(NC(=O)CSc2nnc(Cn3cnc([N+](=O)[O-])n3)n2C)cc1	SMARCA2 activ 11 (no result: esBAF inh)
COc1cc(CCC(=O)OCn2nnc3ccccc3c2=O)cc(OC)c1OC	Vif imaging 59
O=C(O)c1ccccc1-c1cc2ccccc2[nH]1	none (no result: esBAF inh)
CCCCn1c(=N)n(CC(=O)c2ccc(Br)s2)c2ccccc21	none
O=C(CCn1c(=O)oc2ccccc21)N1CCc2ccccc21	esBAF inh 41.4
C(=NOCCc1ccccc1)c1ccccn1	esBAF inh 95
C[C@H]1CN([C@@H](C)CO)C(=O)c2cccc(NS(=O)(=O)c3ccc(Cl)cc3)c2O[C@H]1CN(C)Cc1ccc(Cl)c(Cl)c1	none (no result: SMARCA2 activ, NR3A LBD binder, Vif imaging, NadD inh, SKN-1 block)
Cc1ccc2nc(-c3ccc(NC(=O)CCN4C(=O)c5ccccc5C4=O)cc3)sc2c1	NR3A LBD binder 18 (no result: esBAF inh)
COc1cccc(/C=C2/SC(=S)N(CC(=O)NNC(=O)c3ccccc3O)C2=O)c1	NR3A LBD binder 15, Vif imaging inconclusive
Cc1noc(C)c1NC(=O)Nc1ccc2c(c1)C(=O)N([C@H](C)CO)C[C@@H](C)[C@H](CN(C)Cc1ccncc1)OCCCC[C@H](C)O2	none (no result: SMARCA2 activ, NR3A LBD binder, Vif imaging, NadD inh, SKN-1 block)
Cc1noc(C)c1S(=O)(=O)Nc1ccc2c(c1)CC(=O)N([C@@H](C)CO)C[C@@H](C)[C@H](CN(C)Cc1ccc(C(F)(F)F)cc1)O2	none (no result: SMARCA2 activ, NR3A LBD binder, Vif imaging, NadD inh, SKN-1 block)
CCCC#Cc1cnc2c(c1)C(=O)N([C@@H](C)CO)C[C@H](C)[C@@H](CN(C)C(=O)c1cccnc1)O2	none (no result: SMARCA2 activ, NR3A LBD binder, Vif imaging, NadD inh, SKN-1 block)
Cn1c(COc2ccccc2Br)nc2ccccc21	esBAF inh inconclusive
CN(C)S(=O)(=O)Oc1cccc(C(=O)Nc2ccccc2Cl)c1	esBAF inh 72
COc1ccc(NC(=O)N[C@H]2CC[C@H](CCNS(=O)(=O)c3ccccc3F)O[C@@H]2CO)cc1	none (no result: SMARCA2 activ, NR3A LBD binder, Vif imaging, NadD inh, SKN-1 block)
Cc1nn(C)cc1NC(=O)C[C@@H]1CC[C@@H]2[C@H](COc3ccc(NC(=O)C4CCC4)cc3C(=O)N2C)O1	none (no result: SMARCA2 activ, NR3A LBD binder, Vif imaging, NadD inh, SKN-1 block)
Cc1cccnc1NS(=O)(=O)c1cccc([N+](=O)[O-])c1	none (no result: esBAF inh)
COc1ccccc1-c1cnn2c(NC3CCCC3)cc(C)nc12	esBAF inh 61.8 (no result: Vif imaging)
CC(=O)C(Sc1nn(C)c(=S)s1)C(=O)Nc1ccccc1 (stereo not given)	esBAF inh 77
COc1ccc(NC(=O)/C(N=Nc2ccc(Cl)c(S(=O)(=O)Nc3ccc(Cl)cc3)c2)=C(\C)O)cc1	NadD inh 31
